# Experimental data as given in PubChem BioAssay AID1850 (Southern Research Specialized Biocontainment Screening …, 2009).
# The campaign covered roughly 310,000 compounds. About 1,000 (0.32%) were called active. Only a sample is shown. Results with a measured potency or affinity are listed apart. Values without a mark were called inactive. No rule for the calls is given here.
# Assay: Inhibition of PhoP regulon, Salmonella typhi GFP reporter cells, confirmation, 4 h (AID 1850);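 also: 0% = induced wells with vehicle and 100% = uninduced wells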
# Details: Salmonella Typhi PhoP-promoter GFP reporter, fluorescence, at 50 µM, hits give high values
row,Compound,inhibition [%]
1,NC(=O)/C=C/C(=O)Nc1ccc(Cl)cc1,5
2,O=C(/C=C/c1ccc(F)cc1)NC(=S)NC1CCCCC1,2.79
3,CC(/C=C/c1ccccc1)=N/NC(=O)c1cnccn1,1.54
4,COc1ccc(/C=C/C(=O)NC(=S)NNC(=O)c2cccnc2)cc1,-4.83
5,COc1ccc(/C=C/C(=O)NC(=S)NNC(=O)c2cc(OC)c(OC)c(OC)c2)cc1,4.25
6,O=C(/C=C/c1ccccc1)NC(=S)NNC(=O)c1cccnc1,4.06
7,CC(C)NC(=S)NC(=O)/C=C/c1ccc(F)cc1,-3.22
8,NC(=O)c1nsc(C(=O)N(c2ccc3c(c2)OCO3)C(C(=O)NCC2CCCO2)c2ccc(F)cc2)c1N (stereo unspecified),6.99
9,CSCCC(NS(=O)(=O)c1cc(C(=O)O)ccc1Cl)C(=O)O (stereo unspecified),-1.99
10,C=CCNC(=O)c1oc2ccc(S(=O)(=O)N3CCCCC3)cc2c1C,0.5
11,CCN(CC)CCCNC(=O)C1CCN(c2ncnc3c2sc2cccc(F)c23)CC1,3.1
12,COc1ccc(Nc2nc(NN)nc(Nc3ccc(OC)cc3)n2)cc1,-3.28
13,COc1c2n(C)ccc3c-2n(c(=O)c1=O)c1ccccc31,17.2
14,O=S(=O)(NCCSc1ccc(Cl)cc1)c1ccc2c(c1)OCCO2,-8.59
15,COc1cc(Cl)ccc1OCc1cc(C(=O)N2CCCCCCC2)no1,-27.8
16,CC1(c2nnc(-c3ccc(F)cc3)o2)CC(c2ccc([N+](=O)[O-])cc2)=NO1 (stereo unspecified),3.35
17,COc1cc(CNCCCCO)ccc1OCc1ccccc1F,-5.61
18,CCNCc1ccc(OCc2ccccc2F)c(OC)c1,-10.1
19,Fc1ccc(CNCCc2c[nH]c3ccccc23)cc1,11.8
20,COc1cccc(CNCCc2c[nH]c3ccccc23)c1OCc1ccc(F)cc1,-6.02
21,Cc1cccnc1NC(=O)CCc1nnc2ccc(N3CCC4(CC3)OCCO4)nn12,3.16

row,Compound,inhibition [%]
1,Oc1ccc2ccccc2c1CNc1ccc(Br)cn1,-4.93
2,CC(C)c1nn(-c2cc(C(F)(F)F)ccn2)c(=O)o1,1.48
3,CCOC(=O)c1cccc(NC(=O)c2cc(C)nn2-c2ccccc2)c1,8.61
4,Cc1ccc(-c2c[n+](CC(=O)Nc3ccccc3C)c3n2CCC3)cc1,5.92
5,Cc1ccccc1NC(=O)C[n+]1cc(-c2ccccc2)n2c1CCC2,-9.34
6,Cc1cccc(C)c1NC(=O)C[n+]1cc(-c2ccccc2)n2c1CCC2,-8.77
7,O=C(C[n+]1cc(-c2ccc(Cl)cc2)n2c1CCC2)Nc1nc(-c2ccc(F)cc2)cs1,-19
8,Cc1ccc(NC(=O)C[n+]2cc(-c3ccccc3)n3c2CCC3)cc1,10
9,Cc1ccc(NC(=O)C[n+]2cc(-c3ccc(C)cc3)n3c2CCC3)cc1,14.9
10,O=C(C[n+]1cc(-c2ccccc2)n2c1CCC2)Nc1nc(-c2ccccc2)cs1,-3.98
11,Cc1ccc(NC(=O)C[n+]2cc(-c3ccccc3)n3c2CCC3)c(C)c1,19.1
12,Cc1ccc(C(=O)CSc2nc(C)cc(C)c2C(N)=O)cc1,12.8
13,Cc1ccc(C(=O)N2N=C(c3cccc(NS(C)(=O)=O)c3)CC2c2cccs2)cc1 (stereo unspecified),-10.1
14,Cc1ccc(Cl)cc1NC(=O)C(=O)N/N=C/c1ccc2c(c1)OCO2,-4.53
15,COc1cccc(/C=C/C(=O)NCc2ccc(S(N)(=O)=O)cc2)c1,-0.15
16,CCOC(=O)c1c(NC(=O)Cn2ccsc2=N)sc(C)c1C,14.8
17,Cc1ccc(CSc2nnc(-c3ccncc3)n2C)cc1,-10.9
18,O=C(NC1CCCCCC1)c1ccc(Br)o1,-0.61
19,Cc1cc(NC(=O)CCC(=O)N(CC(=O)NC2CCCC2)c2ccc(Cl)c(Cl)c2)no1,14.6
20,Cc1cccc(C(=O)NCC(=O)OCC(=O)NC2CCCCCCC2)c1,0.27
21,Cc1ccc(-c2c[n+](CC(=O)Nc3nc(-c4ccc(F)cc4)cs3)c3n2CCC3)cc1,-3.86

row,Compound,inhibition [%]
1,Cc1ccc(-c2c[n+](CC(=O)Nc3c(C)cccc3C)c3n2CCC3)cc1,-24.6
2,O=C(C[n+]1cc(-c2ccc(F)cc2)n2c1CCC2)Nc1nc(-c2ccccc2)cs1,0.35
3,O=C(C[n+]1cc(-c2ccc(F)cc2)n2c1CCC2)Nc1nc(-c2ccc(F)cc2)cs1,-2.82
4,CCOC(=O)C(C)c1ccc2cc(OC)ccc2c1 (stereo unspecified),-2.05
5,Cc1cc(C)c2c(c1)/C(=N/NC(=O)c1cc(C)oc1C)CCC2,-3.06
6,CN(C)c1ccnc2sc3c(SCc4ccc(Cl)cc4)ncnc3c12,-7.49
7,CC(C)n1c(SCc2ccc(Cl)cc2)nc2c1c(=O)[nH]c(=O)n2C,-4.82
8,CN(C)CCN(C(=O)c1ccc(S(=O)(=O)N2CCCC2)cc1)c1nc2ccc(Br)cc2s1,0.55
9,O=C(CC1NCCc2ccccc21)Nc1ccccc1 (stereo unspecified),7.99
10,O=C(CC1NCCc2ccccc21)Nc1ccc(Cl)cc1 (stereo unspecified),8.21
11,Cc1cc(NCCO)nc(N2CCOCC2)n1,4.73
12,Cc1c(Br)cc(C(=O)O)c(C)c1C,7.99
13,COc1cc(C(=O)Nc2ccc(C)cc2C(NCC(=O)NN)c2ccccc2)cc(OC)c1OC (stereo unspecified),-8.05
14,Nn1c(-c2ccccc2)cc(-c2ccccc2)cc1=O,-2.08
15,O=c1cc(-c2ccccc2)cc(-c2ccccc2)n1CCO,6.95
16,CN(C)c1ccc(/C=[N+](\[O-])C2N(c3ccccc3)C(=S)SC2(C)C)cc1 (stereo unspecified),-5.4
17,COc1cc(C2c3c(oc4ccccc4c3=O)C(=O)N2CCN2CCOCC2)cc(OC)c1OC (stereo unspecified),-13.4
18,c1ccc2cc(OCCCn3ccnc3)ccc2c1,-0.84
19,Clc1ccccc1OCCCn1ccnc1,-8.4
